# How the values were obtained:
# [1] = biological target: T1, Ephrin type-A receptor 3 (Homo sapiens) (UniProt P29320); settings: at 10 µM
# T1 sequence (whole entry): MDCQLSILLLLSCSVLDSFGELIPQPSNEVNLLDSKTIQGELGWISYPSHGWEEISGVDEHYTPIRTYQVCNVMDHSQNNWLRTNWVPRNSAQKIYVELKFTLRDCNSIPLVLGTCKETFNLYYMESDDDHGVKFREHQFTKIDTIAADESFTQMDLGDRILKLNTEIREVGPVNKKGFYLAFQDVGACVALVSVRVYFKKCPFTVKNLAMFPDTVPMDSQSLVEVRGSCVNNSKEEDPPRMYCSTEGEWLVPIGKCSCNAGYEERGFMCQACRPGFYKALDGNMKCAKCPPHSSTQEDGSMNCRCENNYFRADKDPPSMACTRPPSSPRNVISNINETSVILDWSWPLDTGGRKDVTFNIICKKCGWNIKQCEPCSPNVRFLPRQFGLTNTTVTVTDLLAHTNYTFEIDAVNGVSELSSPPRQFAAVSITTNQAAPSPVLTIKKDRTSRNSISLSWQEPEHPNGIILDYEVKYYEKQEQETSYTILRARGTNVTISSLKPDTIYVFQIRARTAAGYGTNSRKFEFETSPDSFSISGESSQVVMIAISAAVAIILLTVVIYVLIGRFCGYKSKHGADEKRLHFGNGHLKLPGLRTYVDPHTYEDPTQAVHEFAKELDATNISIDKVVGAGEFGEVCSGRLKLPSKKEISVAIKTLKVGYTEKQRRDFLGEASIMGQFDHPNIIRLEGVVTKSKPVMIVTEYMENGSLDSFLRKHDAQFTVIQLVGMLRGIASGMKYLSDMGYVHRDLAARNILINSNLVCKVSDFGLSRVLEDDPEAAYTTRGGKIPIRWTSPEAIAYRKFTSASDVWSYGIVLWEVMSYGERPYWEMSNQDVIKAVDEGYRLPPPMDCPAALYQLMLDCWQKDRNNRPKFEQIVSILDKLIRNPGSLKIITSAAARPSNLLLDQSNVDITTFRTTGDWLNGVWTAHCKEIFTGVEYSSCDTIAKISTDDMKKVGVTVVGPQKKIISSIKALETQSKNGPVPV
# [2] = biological target: Ephrin type-A receptor 4 (Homo sapiens) (UniProt P54764); settings: at 1 µM
# Chain of Ephrin type-A receptor 4 (Homo sapiens) (P54764 whole entry): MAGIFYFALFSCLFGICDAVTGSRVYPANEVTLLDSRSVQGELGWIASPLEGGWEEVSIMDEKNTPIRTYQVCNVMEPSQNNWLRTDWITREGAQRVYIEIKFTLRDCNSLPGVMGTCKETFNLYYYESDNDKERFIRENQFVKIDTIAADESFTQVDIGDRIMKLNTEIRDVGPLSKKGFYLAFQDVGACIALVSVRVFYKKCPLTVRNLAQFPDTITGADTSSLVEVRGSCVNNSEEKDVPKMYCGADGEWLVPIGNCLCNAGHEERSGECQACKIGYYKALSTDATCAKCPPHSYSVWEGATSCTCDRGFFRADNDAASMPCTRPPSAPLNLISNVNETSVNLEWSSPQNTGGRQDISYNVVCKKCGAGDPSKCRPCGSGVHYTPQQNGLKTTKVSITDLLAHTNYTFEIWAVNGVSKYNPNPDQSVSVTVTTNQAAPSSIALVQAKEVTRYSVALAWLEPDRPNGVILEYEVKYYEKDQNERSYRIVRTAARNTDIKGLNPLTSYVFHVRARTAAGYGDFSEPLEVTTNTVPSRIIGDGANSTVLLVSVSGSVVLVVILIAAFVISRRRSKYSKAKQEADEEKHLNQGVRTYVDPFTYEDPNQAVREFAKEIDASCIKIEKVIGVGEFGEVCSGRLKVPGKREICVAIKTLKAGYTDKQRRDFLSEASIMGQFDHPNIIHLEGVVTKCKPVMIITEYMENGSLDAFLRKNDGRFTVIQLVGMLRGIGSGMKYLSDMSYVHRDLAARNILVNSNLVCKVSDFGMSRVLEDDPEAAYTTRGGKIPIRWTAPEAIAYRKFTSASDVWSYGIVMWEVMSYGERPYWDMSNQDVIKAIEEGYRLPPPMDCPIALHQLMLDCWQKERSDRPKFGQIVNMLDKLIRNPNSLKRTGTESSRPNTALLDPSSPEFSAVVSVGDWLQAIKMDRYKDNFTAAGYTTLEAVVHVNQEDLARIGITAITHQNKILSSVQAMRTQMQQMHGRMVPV
# [3] = biological target: Ephrin type-A receptor 4 (Homo sapiens) (UniProt P54764); settings: at 10 µM
# [4] = biological target: Ephrin type-A receptor 5 (Homo sapiens) (UniProt P54756); settings: at 1 µM
# Chain of Ephrin type-A receptor 5 (Homo sapiens) (P54756 whole entry): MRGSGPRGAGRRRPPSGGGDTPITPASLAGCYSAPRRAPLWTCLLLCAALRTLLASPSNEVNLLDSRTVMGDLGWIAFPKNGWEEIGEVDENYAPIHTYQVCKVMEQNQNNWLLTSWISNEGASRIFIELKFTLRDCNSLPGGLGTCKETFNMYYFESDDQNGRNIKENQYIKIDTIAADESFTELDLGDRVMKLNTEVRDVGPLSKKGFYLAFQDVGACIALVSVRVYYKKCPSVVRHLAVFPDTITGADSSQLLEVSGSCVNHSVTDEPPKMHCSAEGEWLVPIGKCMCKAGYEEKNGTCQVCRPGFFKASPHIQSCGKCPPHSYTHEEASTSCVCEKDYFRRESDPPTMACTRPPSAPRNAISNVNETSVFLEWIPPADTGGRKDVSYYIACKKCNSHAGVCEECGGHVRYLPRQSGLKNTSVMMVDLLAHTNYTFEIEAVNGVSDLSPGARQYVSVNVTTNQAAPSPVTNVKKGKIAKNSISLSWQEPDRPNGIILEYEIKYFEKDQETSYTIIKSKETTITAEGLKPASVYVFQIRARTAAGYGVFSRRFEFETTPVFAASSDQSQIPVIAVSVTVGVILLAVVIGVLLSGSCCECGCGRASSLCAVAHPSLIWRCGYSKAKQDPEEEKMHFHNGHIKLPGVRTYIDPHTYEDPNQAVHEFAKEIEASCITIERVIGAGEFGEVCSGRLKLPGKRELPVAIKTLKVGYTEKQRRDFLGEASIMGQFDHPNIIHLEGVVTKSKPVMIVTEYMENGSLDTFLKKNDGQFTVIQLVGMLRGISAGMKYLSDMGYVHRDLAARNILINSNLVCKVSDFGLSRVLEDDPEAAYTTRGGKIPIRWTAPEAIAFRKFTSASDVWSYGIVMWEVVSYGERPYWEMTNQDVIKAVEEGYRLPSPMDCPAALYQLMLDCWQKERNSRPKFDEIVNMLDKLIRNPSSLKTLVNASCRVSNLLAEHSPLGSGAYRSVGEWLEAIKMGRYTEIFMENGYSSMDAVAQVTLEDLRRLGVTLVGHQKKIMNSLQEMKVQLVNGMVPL
# [5] = biological target: Ephrin type-A receptor 5 (Homo sapiens) (UniProt P54756); settings: at 10 µM
# [6] = biological target: Ephrin type-A receptor 7 (Homo sapiens) (UniProt Q15375); settings: at 1 µM
# Chain of Ephrin type-A receptor 7 (Homo sapiens) (Q15375 28-998 limits assumed): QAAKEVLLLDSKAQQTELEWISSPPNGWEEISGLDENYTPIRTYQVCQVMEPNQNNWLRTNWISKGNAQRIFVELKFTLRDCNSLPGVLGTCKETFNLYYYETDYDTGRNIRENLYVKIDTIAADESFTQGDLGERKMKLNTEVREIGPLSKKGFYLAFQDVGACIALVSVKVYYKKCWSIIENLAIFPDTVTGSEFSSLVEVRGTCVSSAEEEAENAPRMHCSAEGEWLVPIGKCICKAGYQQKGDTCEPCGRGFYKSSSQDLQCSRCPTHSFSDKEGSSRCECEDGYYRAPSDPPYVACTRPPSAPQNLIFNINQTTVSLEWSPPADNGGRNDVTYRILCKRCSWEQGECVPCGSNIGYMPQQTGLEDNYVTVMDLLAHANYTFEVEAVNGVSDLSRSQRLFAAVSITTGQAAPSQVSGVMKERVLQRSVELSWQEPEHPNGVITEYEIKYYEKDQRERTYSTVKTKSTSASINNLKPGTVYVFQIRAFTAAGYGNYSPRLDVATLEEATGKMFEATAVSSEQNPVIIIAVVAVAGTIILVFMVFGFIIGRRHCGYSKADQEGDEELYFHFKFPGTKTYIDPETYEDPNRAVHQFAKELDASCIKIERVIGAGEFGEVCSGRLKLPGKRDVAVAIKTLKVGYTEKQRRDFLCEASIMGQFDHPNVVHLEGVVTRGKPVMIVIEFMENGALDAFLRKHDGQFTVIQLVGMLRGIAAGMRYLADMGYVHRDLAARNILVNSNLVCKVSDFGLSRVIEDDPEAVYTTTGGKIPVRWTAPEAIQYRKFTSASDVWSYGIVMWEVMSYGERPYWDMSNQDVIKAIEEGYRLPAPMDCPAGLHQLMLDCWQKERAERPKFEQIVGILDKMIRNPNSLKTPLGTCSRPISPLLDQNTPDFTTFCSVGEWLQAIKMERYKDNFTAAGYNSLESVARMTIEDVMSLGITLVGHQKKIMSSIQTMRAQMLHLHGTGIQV
# [7] = biological target: Ephrin type-A receptor 7 (Homo sapiens) (UniProt Q15375); settings: at 10 µM
# [8] = biological target: T2, Ephrin type-A receptor 8 (Homo sapiens) (UniProt P29322); settings: at 1 µM
# T2 sequence (whole entry): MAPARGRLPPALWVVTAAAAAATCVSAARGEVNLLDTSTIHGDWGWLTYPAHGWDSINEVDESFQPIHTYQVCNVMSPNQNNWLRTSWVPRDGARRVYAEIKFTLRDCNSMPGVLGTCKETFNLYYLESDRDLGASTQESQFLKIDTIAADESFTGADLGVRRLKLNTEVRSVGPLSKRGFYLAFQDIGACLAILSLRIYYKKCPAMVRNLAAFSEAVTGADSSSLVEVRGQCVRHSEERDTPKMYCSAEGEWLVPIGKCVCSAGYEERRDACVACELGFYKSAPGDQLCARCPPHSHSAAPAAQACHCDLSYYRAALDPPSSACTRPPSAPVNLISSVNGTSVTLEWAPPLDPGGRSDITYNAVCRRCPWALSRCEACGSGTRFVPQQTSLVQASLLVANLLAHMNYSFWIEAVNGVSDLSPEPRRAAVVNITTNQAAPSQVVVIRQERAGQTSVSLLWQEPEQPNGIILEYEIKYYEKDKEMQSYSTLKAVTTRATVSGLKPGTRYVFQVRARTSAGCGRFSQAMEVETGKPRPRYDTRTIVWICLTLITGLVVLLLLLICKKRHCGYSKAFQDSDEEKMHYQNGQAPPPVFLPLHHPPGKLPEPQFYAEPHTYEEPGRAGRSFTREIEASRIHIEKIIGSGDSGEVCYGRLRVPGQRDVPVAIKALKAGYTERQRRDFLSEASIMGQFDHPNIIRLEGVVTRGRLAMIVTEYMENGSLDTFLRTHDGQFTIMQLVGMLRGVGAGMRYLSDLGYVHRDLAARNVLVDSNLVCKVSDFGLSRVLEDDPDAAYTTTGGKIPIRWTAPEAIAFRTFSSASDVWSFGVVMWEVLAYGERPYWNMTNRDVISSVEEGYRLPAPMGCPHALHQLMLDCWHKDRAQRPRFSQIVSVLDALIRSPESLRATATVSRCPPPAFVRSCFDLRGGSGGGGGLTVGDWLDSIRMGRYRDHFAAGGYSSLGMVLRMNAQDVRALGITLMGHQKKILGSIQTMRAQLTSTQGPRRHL
# [9] = biological target: T2, Ephrin type-A receptor 8 (Homo sapiens); settings: at 10 µM
# [10] = biological target: T3, Ephrin type-B receptor 1 (Homo sapiens) (UniProt P54762); settings: at 1 µM
# T3 sequence (whole entry): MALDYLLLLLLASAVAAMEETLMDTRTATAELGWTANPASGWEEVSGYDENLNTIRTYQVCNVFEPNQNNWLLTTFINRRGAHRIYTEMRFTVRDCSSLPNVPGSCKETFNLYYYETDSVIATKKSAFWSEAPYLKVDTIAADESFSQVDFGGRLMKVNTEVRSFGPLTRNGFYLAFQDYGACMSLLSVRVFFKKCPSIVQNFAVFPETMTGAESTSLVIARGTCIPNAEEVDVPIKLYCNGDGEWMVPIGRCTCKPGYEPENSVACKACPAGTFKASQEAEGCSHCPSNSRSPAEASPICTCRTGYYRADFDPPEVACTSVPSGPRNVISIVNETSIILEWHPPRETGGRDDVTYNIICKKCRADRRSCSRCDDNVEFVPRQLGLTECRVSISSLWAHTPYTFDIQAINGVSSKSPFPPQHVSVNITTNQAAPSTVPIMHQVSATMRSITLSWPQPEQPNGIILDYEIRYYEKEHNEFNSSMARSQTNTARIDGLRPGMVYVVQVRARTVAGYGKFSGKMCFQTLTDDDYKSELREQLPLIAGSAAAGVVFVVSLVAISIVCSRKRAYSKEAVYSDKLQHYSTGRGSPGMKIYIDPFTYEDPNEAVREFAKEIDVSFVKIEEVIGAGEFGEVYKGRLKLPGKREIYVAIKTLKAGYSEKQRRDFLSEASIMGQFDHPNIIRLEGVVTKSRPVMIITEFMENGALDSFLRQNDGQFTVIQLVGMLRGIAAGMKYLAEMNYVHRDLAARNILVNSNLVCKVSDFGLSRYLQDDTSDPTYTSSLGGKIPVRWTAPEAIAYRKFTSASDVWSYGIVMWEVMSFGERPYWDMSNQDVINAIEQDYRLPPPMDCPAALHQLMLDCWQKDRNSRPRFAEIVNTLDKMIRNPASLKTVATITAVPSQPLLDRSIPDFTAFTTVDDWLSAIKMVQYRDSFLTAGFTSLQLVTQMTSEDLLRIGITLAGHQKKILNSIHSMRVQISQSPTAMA
# [11] = biological target: T3, Ephrin type-B receptor 1 (Homo sapiens); settings: at 10 µM
# [12] = biological target: T4, Ephrin type-B receptor 2 (Homo sapiens) (UniProt P29323); settings: at 1 µM
# T4 sequence (whole entry): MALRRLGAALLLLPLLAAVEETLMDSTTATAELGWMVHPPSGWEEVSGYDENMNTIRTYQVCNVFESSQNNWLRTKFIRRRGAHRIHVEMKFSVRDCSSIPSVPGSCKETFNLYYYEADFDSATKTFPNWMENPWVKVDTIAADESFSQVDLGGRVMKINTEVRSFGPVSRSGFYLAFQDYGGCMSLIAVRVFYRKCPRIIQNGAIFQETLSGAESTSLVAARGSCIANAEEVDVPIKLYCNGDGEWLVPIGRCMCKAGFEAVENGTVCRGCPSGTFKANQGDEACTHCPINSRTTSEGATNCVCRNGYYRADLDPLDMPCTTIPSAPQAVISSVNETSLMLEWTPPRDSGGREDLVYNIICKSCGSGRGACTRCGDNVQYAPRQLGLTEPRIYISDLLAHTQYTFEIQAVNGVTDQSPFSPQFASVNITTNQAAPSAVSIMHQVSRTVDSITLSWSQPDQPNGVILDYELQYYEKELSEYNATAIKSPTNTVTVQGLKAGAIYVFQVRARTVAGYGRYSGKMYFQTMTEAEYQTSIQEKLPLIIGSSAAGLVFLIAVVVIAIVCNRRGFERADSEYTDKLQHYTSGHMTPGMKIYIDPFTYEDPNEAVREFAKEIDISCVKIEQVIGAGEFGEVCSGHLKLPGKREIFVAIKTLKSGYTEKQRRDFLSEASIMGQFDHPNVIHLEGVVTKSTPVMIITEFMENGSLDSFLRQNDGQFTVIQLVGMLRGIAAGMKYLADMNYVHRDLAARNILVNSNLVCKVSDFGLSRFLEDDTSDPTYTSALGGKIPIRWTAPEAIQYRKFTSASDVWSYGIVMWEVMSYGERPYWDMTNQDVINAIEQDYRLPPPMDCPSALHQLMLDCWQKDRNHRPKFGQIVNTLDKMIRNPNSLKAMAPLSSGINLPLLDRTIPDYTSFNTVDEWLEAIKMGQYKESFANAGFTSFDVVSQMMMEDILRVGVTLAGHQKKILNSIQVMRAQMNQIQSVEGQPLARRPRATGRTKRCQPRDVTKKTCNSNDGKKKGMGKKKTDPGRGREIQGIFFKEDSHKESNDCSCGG
# [13] = biological target: T4, Ephrin type-B receptor 2 (Homo sapiens); settings: at 10 µM
# [14] = biological target: T5, Ephrin type-B receptor 3 (Homo sapiens) (UniProt P54753); settings: at 1 µM
# T5 sequence (whole entry): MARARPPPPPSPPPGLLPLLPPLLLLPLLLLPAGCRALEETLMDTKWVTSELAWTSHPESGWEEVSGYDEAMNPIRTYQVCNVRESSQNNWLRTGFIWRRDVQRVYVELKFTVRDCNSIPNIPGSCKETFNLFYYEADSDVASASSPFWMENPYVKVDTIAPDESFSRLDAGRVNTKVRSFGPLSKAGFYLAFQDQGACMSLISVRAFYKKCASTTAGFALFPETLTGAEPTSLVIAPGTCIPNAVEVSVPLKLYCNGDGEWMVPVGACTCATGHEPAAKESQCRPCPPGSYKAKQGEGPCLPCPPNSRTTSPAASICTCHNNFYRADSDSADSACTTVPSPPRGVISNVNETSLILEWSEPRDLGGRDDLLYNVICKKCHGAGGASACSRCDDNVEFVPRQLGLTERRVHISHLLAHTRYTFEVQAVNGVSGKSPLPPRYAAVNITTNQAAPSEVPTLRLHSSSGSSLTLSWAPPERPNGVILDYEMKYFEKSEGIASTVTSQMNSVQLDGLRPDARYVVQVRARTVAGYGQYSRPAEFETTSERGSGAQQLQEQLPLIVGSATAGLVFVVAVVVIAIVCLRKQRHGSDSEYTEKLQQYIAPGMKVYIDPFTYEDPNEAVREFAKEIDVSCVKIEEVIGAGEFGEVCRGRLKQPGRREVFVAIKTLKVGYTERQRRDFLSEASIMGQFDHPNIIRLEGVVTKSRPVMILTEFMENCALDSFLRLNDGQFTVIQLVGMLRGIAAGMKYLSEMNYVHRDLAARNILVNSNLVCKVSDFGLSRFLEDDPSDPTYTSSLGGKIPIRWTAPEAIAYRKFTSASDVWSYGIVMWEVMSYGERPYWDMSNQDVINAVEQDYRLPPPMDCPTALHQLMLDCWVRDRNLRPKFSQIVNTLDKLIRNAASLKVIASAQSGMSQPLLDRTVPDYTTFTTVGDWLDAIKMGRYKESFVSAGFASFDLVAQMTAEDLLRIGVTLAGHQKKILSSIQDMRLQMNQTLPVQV
# [15] = biological target: T6, Ephrin type-B receptor 4 (Homo sapiens) (UniProt P54760); settings: at 1 µM
# T6 sequence (whole entry): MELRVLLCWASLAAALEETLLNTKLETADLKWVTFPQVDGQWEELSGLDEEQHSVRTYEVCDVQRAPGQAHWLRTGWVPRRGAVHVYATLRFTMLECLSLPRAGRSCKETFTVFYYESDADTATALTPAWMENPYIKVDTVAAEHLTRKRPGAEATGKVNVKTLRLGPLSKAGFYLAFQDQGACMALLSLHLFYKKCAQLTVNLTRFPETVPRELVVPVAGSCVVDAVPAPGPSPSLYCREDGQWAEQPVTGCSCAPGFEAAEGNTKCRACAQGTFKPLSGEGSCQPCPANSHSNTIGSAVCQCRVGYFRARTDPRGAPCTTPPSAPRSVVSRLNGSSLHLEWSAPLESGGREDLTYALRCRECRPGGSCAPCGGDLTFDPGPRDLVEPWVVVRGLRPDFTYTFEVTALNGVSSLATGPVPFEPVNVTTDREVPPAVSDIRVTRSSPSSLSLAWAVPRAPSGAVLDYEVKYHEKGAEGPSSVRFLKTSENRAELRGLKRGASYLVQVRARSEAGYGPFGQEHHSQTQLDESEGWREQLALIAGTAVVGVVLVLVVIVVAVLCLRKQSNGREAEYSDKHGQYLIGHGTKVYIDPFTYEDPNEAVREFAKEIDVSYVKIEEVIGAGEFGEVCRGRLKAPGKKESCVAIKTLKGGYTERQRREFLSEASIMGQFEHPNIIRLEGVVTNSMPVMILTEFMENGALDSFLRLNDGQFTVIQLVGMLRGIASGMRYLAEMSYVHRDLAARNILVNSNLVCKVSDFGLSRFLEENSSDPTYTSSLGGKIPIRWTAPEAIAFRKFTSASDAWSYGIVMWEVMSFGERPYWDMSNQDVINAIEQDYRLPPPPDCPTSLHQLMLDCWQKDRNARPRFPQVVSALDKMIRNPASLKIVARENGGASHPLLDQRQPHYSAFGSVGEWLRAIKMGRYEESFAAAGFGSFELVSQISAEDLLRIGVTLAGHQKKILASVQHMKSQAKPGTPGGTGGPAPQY
# [16] = biological target: T6, Ephrin type-B receptor 4 (Homo sapiens); settings: at 10 µM
# [17] = biological target: Receptor tyrosine-protein kinase erbB-4 (Homo sapiens) (UniProt Q15303); settings: at 1 µM
# Chain of Receptor tyrosine-protein kinase erbB-4 (Homo sapiens) (Q15303 whole entry): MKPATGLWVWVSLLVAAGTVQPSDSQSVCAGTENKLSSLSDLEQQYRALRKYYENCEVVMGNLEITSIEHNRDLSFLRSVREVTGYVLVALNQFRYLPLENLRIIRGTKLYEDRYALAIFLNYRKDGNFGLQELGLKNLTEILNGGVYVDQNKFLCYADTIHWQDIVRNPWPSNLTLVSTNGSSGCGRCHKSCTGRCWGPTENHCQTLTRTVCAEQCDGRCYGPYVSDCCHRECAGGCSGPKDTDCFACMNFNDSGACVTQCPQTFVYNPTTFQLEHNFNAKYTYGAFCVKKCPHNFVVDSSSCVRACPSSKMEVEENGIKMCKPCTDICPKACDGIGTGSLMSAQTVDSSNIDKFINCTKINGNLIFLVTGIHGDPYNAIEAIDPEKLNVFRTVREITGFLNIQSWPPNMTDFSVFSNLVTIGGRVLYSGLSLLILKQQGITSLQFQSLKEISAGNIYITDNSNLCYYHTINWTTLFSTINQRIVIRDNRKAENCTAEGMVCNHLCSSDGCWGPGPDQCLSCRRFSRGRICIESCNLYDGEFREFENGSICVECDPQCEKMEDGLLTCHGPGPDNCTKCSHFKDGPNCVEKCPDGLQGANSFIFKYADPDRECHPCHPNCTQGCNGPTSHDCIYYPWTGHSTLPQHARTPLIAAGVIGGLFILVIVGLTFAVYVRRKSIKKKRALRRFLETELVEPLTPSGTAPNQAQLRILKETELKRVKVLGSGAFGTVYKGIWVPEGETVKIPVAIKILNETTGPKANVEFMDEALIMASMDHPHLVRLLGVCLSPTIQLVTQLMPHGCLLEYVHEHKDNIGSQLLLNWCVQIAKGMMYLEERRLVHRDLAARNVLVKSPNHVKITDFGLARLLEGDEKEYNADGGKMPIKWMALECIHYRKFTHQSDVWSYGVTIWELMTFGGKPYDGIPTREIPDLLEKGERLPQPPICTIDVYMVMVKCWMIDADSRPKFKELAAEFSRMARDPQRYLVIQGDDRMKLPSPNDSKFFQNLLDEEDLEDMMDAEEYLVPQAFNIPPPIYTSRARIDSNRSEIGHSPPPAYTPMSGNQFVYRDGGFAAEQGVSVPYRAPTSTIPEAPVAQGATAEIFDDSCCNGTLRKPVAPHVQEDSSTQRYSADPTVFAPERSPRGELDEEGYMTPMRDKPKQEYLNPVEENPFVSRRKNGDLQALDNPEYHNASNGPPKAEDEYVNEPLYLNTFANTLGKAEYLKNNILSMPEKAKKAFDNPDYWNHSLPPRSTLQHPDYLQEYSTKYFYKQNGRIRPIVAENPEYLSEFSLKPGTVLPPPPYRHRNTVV
# [18] = biological target: Receptor tyrosine-protein kinase erbB-4 (Homo sapiens) (UniProt Q15303); settings: at 10 µM
smiles,measurement,setting,value
CCCC(=O)Oc1ccc2[nH]c(C(=O)c3cc4ccccc4[nH]3)cc2c1,residual activity,[1],105%
same,residual activity,[2],105%
same,residual activity,[3],91%
same,residual activity,[4],107%
same,residual activity,[5],99%
same,residual activity,[6],96%
same,residual activity,[7],86%
same,residual activity,[8],92%
same,residual activity,[9],98%
same,residual activity,[10],82%
same,residual activity,[11],108%
same,residual activity,[12],120%
same,residual activity,[13],131%
same,residual activity,[14],102% (inactive)
same,residual activity,[15],92%
same,residual activity,[16],101%
same,residual activity,[17],81%
same,residual activity,[18],95%

# Source: ChEMBL document CHEMBL2218924, “A broad activity screen in support of a chemogenomic map for kinase signalling research and drug discovery” (Biochem J, 2013)
